# Measurements as given in ChEMBL document CHEMBL3988442, “University of Dundee, Small-Polar-MMV Screening Library” (2021).
# Screen size: about 48,000 compounds; about 13,000 (27%) showed an effect of 50% or more. Some of the results follow.
# Tested on: Wolbachia pipientis
# Assay: Anti-Wolbachia Cell-Based Screen
# Assay type: functional
# Design: scale not given: in the data most compounds retested in dose-response had high values
# Conditions: 5 µM
row,SMILES,Percent Effect
1,COc1ccc(C(O)CNC(=O)Cn2ccc(=O)n(C)c2=O)cc1 (configuration not stated),1.675%
2,Cc1cc(C2CCNCC2)nc(-c2ccsc2)n1.Cl,168.5%
3,Cn1ccnc1CN1CCC2(CC1)CC(NC(=O)c1ccccn1)CO2.O=C(O)C(F)(F)F (configuration not stated),-5.802%
4,CCc1nnc(CNCC2CCN(CC(O)c3ccccc3)CC2)o1 (configuration not stated),1.305%
5,CC(C)CC(=O)NCc1cccc(OCCN(C)C2CCOCC2)c1,-19.6%
6,Cc1cc(N2CCC(N(C)Cc3cc(=O)c(O)co3)CC2)nc(C)n1,-0.2819%
7,CNC(=O)c1cc(OC)c(OC)cc1N(C)S(C)(=O)=O,-22.7%
8,Cc1nnn2c1COCC(CNC(=O)c1ccnnc1)C2 (configuration not stated),-2.264%
9,CC(C)N1CCC(CC(=O)NC(C(=O)O)c2cc(F)ccc2F)CC1 (configuration not stated),9.298%
10,Cc1ccc(CNC(=O)N2CCN(C(C)c3cccnc3)CC2)cn1 (configuration not stated),-10.7%
11,CS(=O)(=O)c1cncnc1C1CCCNC1.Cl (configuration not stated),112%
12,CC(=O)c1cccc(OCCCC(=O)N(C)Cc2ccccn2)c1,14.18%
13,CC(=O)N(C)c1nc(CN2CCCCC2Cn2cncn2)cs1 (configuration not stated),-7.447%
14,CCc1nnc(CN(C)c2nc(C(C)C)nc3c2cnn3C)o1,-14.59%
15,CS(=O)(=O)N1CC2(CCCN(C3COC3)C2)Cc2ccccc21 (configuration not stated),116.4%
16,NC(=O)CCCNC(=O)Cc1cccc(I)c1,-16.28%
17,COC(=O)CNC(=O)C(C)Oc1ccccc1C(F)(F)F (configuration not stated),-20.43%
18,CC1CCN(CC(O)Cn2cnc3ccc(Cl)cc3c2=O)CC1 (configuration not stated),-0.72%
19,CC(C)c1nnc(NC(=O)Cc2csc(-c3nnc[nH]3)n2)s1,3.837%
20,Cn1nc(CNC(=O)c2ccc(OC(F)(F)F)cc2)c2c1CCOC2,101.2%
21,COCCN1CC(O)CN(C(=O)c2ccc(SC)cc2)CC1=O (configuration not stated),110.7%
22,O=C(COc1ccccc1F)N1CCCCC1c1ccn2ccnc2n1 (configuration not stated),107.9%

row,SMILES,Percent Effect
1,CCN1C(=O)C(C)(C)c2cc(NC(=O)c3ccco3)ccc21,-4.693%
2,Cc1ccc(CNCc2cccc3cccnc23)c(OC2CCOC2)c1 (configuration not stated),-38.45%
3,O=C(NCCc1ccn(-c2ccccc2)n1)N1CCCC(O)C1 (configuration not stated),108.2%
4,CC(C)[C@@H]1CN(Cc2ccccc2C#N)C[C@H]1NC(=O)N(C)C,4.058%
5,Cc1ccc(N2CC[C@H](O)[C@@H]2Cc2cnn(C)c2)nn1,105.5%
6,CN(C)S(=O)(=O)N1C[C@H]2CCC[C@@]2(COCc2ccccn2)C1.O=C(O)C(F)(F)F,5.963%
7,CC(C)c1noc(C(C)N2CCN(CCCN3CCCC3=O)CC2)n1 (configuration not stated),113.6%
8,CCN(C)CC(=O)N1CCC(c2cc(N3CCOCC3)nc(C)n2)CC1,25.94%
9,Cc1cc(C(=O)N2CCc3ncnc(N4CCSCC4)c3CC2)[nH]n1,-7.195%
10,CCOCC1CN(C(=O)c2ccoc2)Cc2nn(C)cc21 (configuration not stated),-3.903%
11,CCOc1ccnc(NCc2nc(C)cc(C(F)(F)F)n2)n1,-1.038%
12,COc1cccc(-c2n[nH]c3c2CN(C(=O)c2cc(C)n(C)n2)CC3)c1,-0.6407%
13,CCC(=O)NC1CCCN(C(=O)Nc2cc(-c3ccccc3)on2)C1 (configuration not stated),-16.23%
14,Cc1nn(C)c(C)c1-c1cnc(CC2CCNCC2)cn1,154.2%
15,O=C(N1CCCCC1)N1CCN(CC(O)c2ccc(F)cc2)CC1 (configuration not stated),-12.83%
16,CCN1C(=O)CC(c2ccccc2)C12CCN(c1ncc(C)cn1)CC2 (configuration not stated),-13.83%
17,COc1cccc(S(=O)(=O)N2CCCc3c(OC)nn(C)c3C2)c1,-0.459%
18,Cc1oncc1C(=O)N1CCc2ncnc(-c3cnn(C)c3)c2CC1.O=C(O)C(F)(F)F,102.6%
19,O=C1COC2(CCN(Cc3ccncc3)CC2)CN1CC1CC1,-5.616%
20,Cn1cc(C(=O)N2C[C@H]3C[C@H](Oc4ccccc4)C[C@H]3C2)cn1,96.44%
21,Cc1cccc(-c2ccc(C(=O)NCCN3CCOCC3)c(=O)[nH]2)c1,3.561%
22,CCc1csc(C2CCCN(C(=O)c3ccc4c(c3)OCO4)C2)n1 (configuration not stated),-10.1%

row,SMILES,Percent Effect
1,Cc1cc2occ(CC(=O)N3CCC4(CCCN(C)C4=O)C3)c2cc1Cl (configuration not stated),-29.71%
2,Cc1nc(C)c(CN2CCOC[C@H](Oc3ccc(S(C)(=O)=O)cc3)C2)s1,-11.23%
3,COc1cccc(CC(=O)N2CC[C@@H]3[C@H](CC2)N(C)CCS3(=O)=O)c1.O=C(O)C(F)(F)F,107.9%
4,CNC(=O)c1cc(NC(=O)NC(C)CCc2cccn2C)ccc1F (configuration not stated),0.1416%
5,COc1cccc(CN2CCC3(CCN(c4ncc(C)cn4)CC3)C2)c1.O=C(O)C(F)(F)F,4.048%
6,Cc1cc(C(F)(F)F)nc(N(C)Cc2c(C)noc2C)n1,12%
7,Cc1cccc(-c2nc(C)nn2CN2CCC3(CC2)OCCO3)c1,0.3778%
8,CC1CN(C(=O)NCCCn2cncn2)CCO1 (configuration not stated),-6.452%
9,Cc1ccc(-c2nc(CNC3CCc4ncnn4C3)co2)c(C)c1 (configuration not stated),-0.6319%
10,Cc1ncsc1CCn1ccnc1-c1cc2n(n1)CCCNC2,-9.491%
11,Cc1ccc(C(=O)NCCNCC2CNc3ccnn3C2)cc1 (configuration not stated),-8.644%
12,Cc1c(-c2nc(-c3cccc(CN4CCOCC4)c3)no2)cnn1C,-3.312%
13,Cc1noc([C@H]2C[C@H]3OCC[C@H]3N(C3CCC3)C2)n1.O=C(O)C(F)(F)F,110.4%
14,Cc1c(C(=O)NS(=O)(=O)c2ccsc2)cnn1CC(C)C,9.8%
15,CC(=O)N(C)c1nc(CN2CCCC2Cn2cncn2)cs1 (configuration not stated),102%
16,Cc1cc(NC(=O)NCc2ccccc2OC(F)F)n(C)n1,8.208%
17,O=C(CCN1CCNCC1)N1CCC2(CC1)c1ccccc1CC2O (configuration not stated),4.718%
18,CCN(Cc1ccoc1)C(C(N)=O)c1ccc(Br)cc1 (configuration not stated),13.69%
19,Cc1noc(C)c1CN1C(=O)[C@H]2CC[C@@H]1CN(Cc1ccc(Cl)cc1)C2,-8.21%
20,CCn1nc(C)c(CN2CCC(c3ccn[nH]3)C2)c1C (configuration not stated),102.4%
21,COCC(=O)Nc1ccnc(OCCN(C)C)c1,5.238%
22,O=C(C1SCCc2sccc21)N1CCN(C2CC2)C(=O)C1 (configuration not stated),-5.096%

row,SMILES,Percent Effect
1,Cc1[nH]nc2ncc(C(=O)N3CCN(CC(C)(C)O)CC3)cc12,-29.67%
2,COc1ccc(Br)cc1CC(=O)Nc1cc(C)n[nH]1,-11.39%
3,Fc1ccc(CN2CCO[C@H]3[C@H](OCC4CCCC4)CC[C@@H]32)cc1.O=C(O)C(F)(F)F,109%
4,Clc1cc(CN2CCCC2Cn2cncn2)c2ncccc2c1 (configuration not stated),9.576%
5,Cc1cccc(N2CCC(NC(=O)CCCc3cccs3)CC2)n1,-12.55%
6,Cc1ccnc(N2CCC(C(N)=O)CC2)n1,120.1%
7,CN(CC(=O)N1CCC(Cc2cccc(C(N)=O)c2)C1)C1CCCC1 (configuration not stated),-18.46%
8,O=C(CCc1cccnc1)N1CCCCC1c1ccn2ccnc2n1 (configuration not stated),103.4%
9,CC(C)(O)CN1CCN(C(=O)COC2CCCCC2)CC1,-14.17%
10,Cc1ccc2c(c1)CCCN2C(=O)c1cncc(Br)c1,3.118%
11,CN(Cc1ccco1)C1CCC12CCN(C(=O)c1ccncc1)CC2 (configuration not stated),-36.28%
12,Cc1noc(C)c1CCCNC(=O)C1CCCN(C(=O)C2CC2)C1 (configuration not stated),-0.7156%
13,COc1cccc(CNc2nnc(C(C)(C)C)o2)c1OC,92.71%
14,O=C(Nc1cnn(CC(=O)N2CCCO2)c1)c1ccccc1,1.203%
15,COc1ccc(C2=CCN(C(=O)CN(C)Cc3ccoc3)CC2)cc1,39.3%
16,CCOc1ncnc2c1CCN(C(=O)c1cnccn1)CC2,5.086%
17,Cc1ccc(-c2ccc(C(=O)NCCS(N)(=O)=O)c(F)c2)cc1,17.06%
18,CN1CCCN(C[C@H]2C[C@H](CO)CN(Cc3cccnc3N)C2)CC1,-5.741%
19,COC(=O)c1cccc(C(=O)N2CCCC(n3cncn3)C2)c1 (configuration not stated),108.5%
20,COc1ccc(NC(C)C(=O)N2CCN(Cc3ccccc3)CC2)cn1 (configuration not stated),10.35%
21,Cn1ccnc1CN1CCC2(CC1)CC(Nc1ccccn1)CO2 (configuration not stated),-5.655%
22,Cc1nn(C)c(N2CCOCC2)c1CNCc1ccc(Cl)s1,2.748%

row,SMILES,Percent Effect
1,O=C(NCC1CCOCC1)[C@H]1C[C@@H]2CCN(c3nncs3)C[C@@H]2O1.O=C(O)C(F)(F)F,99.44%
2,CO[C@H]1CC[C@H]2[C@H]1OCCN2Cc1ccc(F)cc1.O=C(O)C(F)(F)F,91.7%
3,CCOCC1CN(C(=O)Cc2ccccn2)Cc2c1cnn2CC (configuration not stated),-48.51%
4,CC(C)Nc1ncccc1C(=O)NC1CC(=O)N(CC(F)(F)F)C1 (configuration not stated),5.646%
5,CCN1CCC2(CC1)CC(CC(=O)N(C)C)c1ccc(F)cc12 (configuration not stated),112.9%
6,O=C(O)c1ccnc(SCC(F)(F)F)c1,103%
7,O=C(O)c1ccc(F)c(S(=O)(=O)Nc2c(F)cccc2-n2cccn2)c1,-5.743%
8,CCCS(=O)(=O)N1CCC(Nc2c(F)cc(C#N)cc2F)CC1,13.62%
9,Cc1cc(F)c2c(c1)CCCN2Cc1cc(=O)n(C)c(=O)n1C,117.6%
10,O=C1CCC(=O)N1c1nn(Cc2c(F)cccc2Cl)cc1Cl,84.15%
11,CC1CN(Cc2cccc(CNC3CCCC3)c2)CCO1 (configuration not stated),2.611%
12,CN(C)c1cccc(C(=O)Nc2cnn(Cc3ccccn3)c2)c1,-6.173%
13,COc1cc2nc3n(c(=O)c2cc1OC)CCN(C(=O)C1CCC1)CC3,115.6%
14,O=C(O)C1(Cc2ccc(F)cc2)CCCN(Cc2ccncc2)C1 (configuration not stated),-12.28%
15,CC(O)c1cn(C2CCN(C(=O)C3(C)CCN(C)CC3)CC2)nn1 (configuration not stated),3.786%
16,CCn1cc(CNc2ccc(Br)c(OC)c2)cn1,3.911%
17,COCCN1CCN(CC(=O)N(C)Cc2cccc(F)c2)CC1C (configuration not stated),-2.425%
18,Cc1cc(CNC(=O)c2ccc(F)c(COCC3CC3)c2)no1,7.35%
19,COCCn1ccnc1C1CCCN(C(=O)c2ccccc2C#N)C1 (configuration not stated),-8.592%
